In the library only some 6.5% were active in any assay of this set; here they are far more common.
HCMV antiviral: blocks human cytomegalovirus replication; AID 1259415; hit rate 4.5% among 410,000; activity change, negative = inhibition, % at 57.5 µM; HFF cells, HCMV-luciferase reporter, 72 h; active compounds read low; in the data active means activity change below about -60%; inconclusive means no clear call, values can overlap the other calls; inactive means above about -39%
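HFF cells seeded 16 h at 37C, treated with compounds, infected with luciferase-reporter HCMV at MOI 1 PFU/cell; luciferase read at 72 h post infection, normalized to buffer-only and Salinomycin controls.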
Vaccinia mCherry: inhibitors of vaccinia virus infection (mCherry reporter signal); Vaccinia virus mCherry reporter infection, fluorescence; hit rate 0.63% among 310,000; Potency, µM (titrated, usually from 36.5 µM), most hits filed as inhibitors; calls by dose curve; tested in A549 cells; further: nearly all actives have a fitted effect of over 35% in size
FMDV antiviral: blocks foot and mouth disease virus; FMDV antiviral cell-based qHTS; hit rate 1.2% among 410,000; AID 1159524; Potency, µM (top dose mostly 57.9 µM), most hits filed as inhibitors; calls by dose curve; tested in HEK293T cells; further: read-out not given here; nearly all actives have a fitted effect of over 45% in size
VACV Venus inh: inhibitors of vaccinia virus (Venus reporter) | Vaccinia virus Venus reporter expression, fluorescence | Potency, µM (top dose mostly 36.5 µM), hits mostly inhibitors | hit rate 0.46% among 330,000 | AID 720580; calls by dose curve; tested in A549 cells; further: nearly all actives have a fitted effect of over 30% in size
MARV entry inh: inhibitors of Marburg virus binding or cell entry | Marburg virus pseudotyped entry inhibition, cell reporter | hit rate 1.8% among 300,000 | AID 540276 | Potency, µM (titrated, usually from 37.8 µM), actives largely listed as inhibitors; calls by dose curve; tested in HEK293 cells
LASV entry inh: blocks Lassa virus binding to or entry into cells; Lassa virus pseudotype entry inhibition, cell reporter; Potency, µM (series often up to 37.9 µM), hits mostly inhibitors; hit rate 1.2% among 300,000; calls by dose curve; tested in HEK293 cells; further: nearly all actives have a fitted effect of over 50% in size
A number is an active result; – = inactive; ? = inconclusive; · = no result given; + = active, no number; [ ] = another dose, or the depositor's remark.

SMILES	HCMV antiviral	Vaccinia mCherry	FMDV antiviral	VACV Venus inh	MARV entry inh	LASV entry inh
CCOC(=O)c1c(-c2ccc(OC)cc2)csc1NC(=O)CSc1ncnc2sccc12	-71	·	?	·	–	–
O=C(Cc1cccs1)N[C@@H]1C(=O)N2C(C(=O)[O-])=C(C[n+]3ccccc3)CS[C@H]12	·	–	–	–	·	·
CCOC(=O)CN1C(=O)NC(c2cccc(F)c2)C(C(C)=O)=C1C (stereo not given)	·	·	·	·	–	·
Cc1cc(C)nc(N2C(=O)CC(Cc3ccc(Cl)cc3)C2=O)n1 (stereo not given)	-100.8	–	–	–	–	–
CCC(C)Sc1ccc(-c2nc3ccc(C)cn3c2NCc2ccccc2)cc1OC (stereo not given)	·	?	35µM	13µM	·	·
CC(=O)Nc1ccc(S(=O)(=O)Nc2ccc3nc(C)sc3c2)cc1	-75.5	–	–	–	?	?
Cc1ccc(NC(=O)CSc2nc3ccccc3c(=O)n2CCCC(=O)N2CCCC2)cc1	–	·	–	·	8.2µM	?
CCCCCCOc1ccc(NC(=O)CC2C(=O)N(CC)C(=S)N2Cc2ccco2)cc1 (stereo not given)	-90.2	?	–	?	?	?
Fc1ccc(NC(=S)NNc2ncc(C(F)(F)F)cc2Cl)c(F)c1	-99	–	–	–	?	?
CCOC(=O)CNC(=O)CSc1ncnc2c1cnn2-c1ccc(OC)cc1	–	·	–	–	11µM	?
COc1ccc(S(=O)(=O)Nc2ccc(OCC(=O)O)cc2)c2ccccc12	–	–	–	–	?	–
Cc1cc(C)cc(N/C(N)=N/c2nc(C)cc(C)n2)c1	–	–	–	?	?	21µM
Cc1ccc(S(=O)(=O)NC23CC4CC(CC(C4)C2)C3)cc1	–	·	–	·	·	·
c1cc2c3c(cccc3c1)NC1(CCCCCC1)N2	–	–	–	–	?	–
C[C@@H]1CN([C@@H](C)CO)C(=O)Cc2cc(NC(=O)Nc3ccc(C(F)(F)F)cc3)ccc2O[C@@H]1CN(C)S(=O)(=O)c1ccc(Cl)cc1	–	?	?	11µM	·	·
Cc1ccc(-c2nnc(N3CCCCC3)c3ccccc23)cc1	-61	·	–	·	·	·
COc1cc(CNCC2CCCO2)ccc1OCC(N)=O (stereo not given)	–	·	–	·	·	·
COc1ccccc1C(=O)O/N=C(\N)c1ccccc1Cl	–	·	–	·	?	?
C#CC[N+](C)(C)CC#Cc1ccc(C)cc1	-90	·	–	·	·	·
COc1ccccc1Oc1nc2c(C)cccn2c(=O)c1/C=C(\C#N)c1nc2ccccc2[nH]1	–	–	–	–	–	?
COc1ccc(OC[C@@H](O)CNC(=O)c2cccc3c2C(=O)c2ccc(-c4ccc(F)cc4OCc4ccccc4)cc2S3(=O)=O)cc1	·	?	–	?	·	·
Cc1ccc(N2CCN(S(=O)(=O)N3CCCCC3)CC2)cc1C	-69	–	–	–	–	–
COc1ccccc1CNc1nc(Nc2ccccc2OC)c2sccc2n1	·	–	?	–	·	·
CC(Oc1ccccc1)C(=O)Nc1nc(-c2ccncc2)cs1 (stereo not given)	–	·	–	·	·	·
CCOC(=O)c1cc(-c2ccc(C)cc2)n(CCCC(=O)Nc2cc(C)ccc2C)c1	+	?	–	–	·	–
SMILES	HCMV antiviral	Vaccinia mCherry	FMDV antiviral	VACV Venus inh	MARV entry inh	LASV entry inh
COc1ccc(-c2onc(C)c2C)cc1S(=O)(=O)NCc1ccc(C)o1	-71	–	–	–	·	?
COC(=O)c1c(C)[nH]c2ccccc12	–	·	·	·	·	·
O=S(=O)(c1ccc2ccccc2c1)N(C[C@@H](O)CN1CCOCC1)c1ccccc1	·	·	·	·	–	·
O=C1C(=C(c2ccccc2)N2CCOCC2)Cc2ccccc21	-99	?	8.9µM	11µM	·	·
COc1cccc(-c2nc(CS(=O)(=O)CC(=O)Nc3c(C)cc(C)cc3C)c(C)o2)c1	-62	–	–	–	–	–
O=C(NCc1ccco1)Nc1nnc([C@H]2C[C@H](O)[C@@H](CO)O2)s1	–	–	–	–	·	·
CCOC(=O)C1(C)CCCCN1C(=O)c1cccc(Cl)c1 (stereo not given)	–	–	–	–	·	·
CCN(c1ccc(OC)cc1)S(=O)(=O)c1ccc(-c2ccc(=O)[nH]n2)o1	-63.5	·	–	·	·	·
CN(Cc1ccc(Cl)c(Cl)c1)C(=O)C1CSC2(C)CCC(=O)N12 (stereo not given)	-82.2	·	–	·	·	·
COC(=O)c1ccc(/C=N/NC(=O)CNc2cccc(C)c2)cc1	–	–	–	–	–	?
COc1ccc2cc(CN(Cc3cccnc3)Cc3nnnn3Cc3ccccc3)c(=O)[nH]c2c1	–	–	·	–	–	?
CSc1ccc(C(=O)C2CCCN(Cc3cccnc3)C2)cc1 (stereo not given)	-62	–	?	–	–	–
CC(=O)n1c(Cl)c(NC(=O)CCl)c2ccccc21	-98	10µM	32µM	?	?	?
O=C(NC1CC2CCCC(C1)N2Cc1ccc(F)cc1)c1ccc(F)cc1 (stereo not given)	–	·	–	·	·	·
O=C(c1ccccc1F)N(Cc1cc2cc3c(cc2nc1N1CCOCC1)CCC3)CC1CCCO1 (stereo not given)	·	–	–	–	·	·
Cc1ccc(-n2nnnc2Sc2nc([N+](=O)[O-])nn2C)cc1	–	–	?	?	?	?
C=CCc1ccccc1OCC(O)CNC(C)C (stereo not given)	–	–	–	–	18µM	–
CNc1nc(N)c([N+](=O)[O-])c(N2CCCCCC2)n1	–	·	–	·	·	·
CCCc1cc(=O)[nH]c(SCC(=O)c2cc(C)n(CCOC)c2C)n1	–	·	–	·	–	–
CCc1ccc(NC(=O)c2cnn(-c3ccccc3)c2-n2cccc2)cc1	–	–	–	–	?	–
Cc1oc(-c2ccc(Cl)cc2)nc1CS(=O)CC(=O)NCCCN1CCOCC1 (stereo not given)	–	·	–	·	·	·
CC(=C/c1ccco1)/C=N/NC(=O)c1nnn(-c2nonc2N)c1CN(C)C	-60.1	–	–	–	–	–
COc1ccc(NS(=O)(=O)c2cc(NC(=O)Cc3cccs3)ccc2C)cc1	–	–	–	–	?	1.84µM
Cc1cccc(NS(=O)(=O)c2c(C)nc3scc(C)n3c2=O)c1	-70	–	–	–	–	–
CCn1c(=O)cc(OCC(=O)N2CCN(c3cccc(C)c3C)CC2)c2ccccc21	–	–	20µM	–	–	?
SMILES	HCMV antiviral	Vaccinia mCherry	FMDV antiviral	VACV Venus inh	MARV entry inh	LASV entry inh
NS(=O)(=O)c1ccc(NC(=S)Nc2ccn(Cc3cccc4ccccc34)n2)cc1	-79	–	?	–	6.3µM	3.5µM
c1ccc(Cc2nnc3sc(-c4cccnc4)nn23)cc1	-63	·	–	·	–	–
O=C(CSc1nnc(SCc2ccccc2)s1)N/N=C/c1c[nH]c2ccccc12	–	–	–	–	?	–
CCOC(=O)C1CCCN(C(=O)c2ccc3c(c2)sc2nc(-c4ccc(C)cc4C)cn23)C1 (stereo not given)	·	–	?	–	·	–
Cc1oc(-c2ccc(C(=O)NCc3ccccc3)cc2)nc1CS(=O)(=O)c1ccccc1	–	–	?	–	·	–
O=C(Cc1cccnc1)N1CC(=O)N2[C@@H](CO)[C@H](c3ccc(Br)cc3)[C@@H]2C1	–	·	·	·	·	·
CCN(CC)S(=O)(=O)c1ccc(C(=O)Nc2nnc(COC)o2)cc1	-64	·	–	·	·	·
